Results reported in PubChem BioAssay.
Records with an inconclusive call do not appear. Active and inactive are the calls of the source. Cut-off read from the data, not from the text of the source, unless noted: active = inhibition above about 80%; inactive = the rest.

Columns and labels:
[1] = P. berghei load reduction in hepatocytes – cell-based, HepG2, luciferase luminescence, HepG2 viability, primary screen (AID 624349; in the data active = parasite load remaining mostly below about 12%, no sharp cut-off; inactive = mostly above about 10%;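 note: 100% = mean of DMSO negative control wells on the same plate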); details: P. berghei liver stage in HepG2, luciferase luminescence, concentration not given here; parasite load remaining: stronger effect = lower value; viability: measured here: HepG2 viability without parasites
[2] = target: 6-phosphogluconate dehydrogenase, decarboxylating (Homo sapiens) (UniProt P52209); assay: inhibition of human phosphogluconate dehydrogenase – biochemical, recombinant enzyme, NADPH absorbance, primary screen (AID 1159550;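 active = at least 20% inhibition of 6-phosphogluconate dehydrogenase activity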); details: recombinant 6PGD, NADPH absorbance 341 nm; at 10 µM; stronger effect = higher value
[3] = viability loss in pontine glioma line – cell-based, SU-DIPG-XVII, MIPE5.0, CellTiter-Glo, qHTS, dose response (AID 1347060; cut-off not given, nearly all actives have AC50 up to about 26 µM;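 note: cells exposed to compound for 48 hours before viability readout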); details: CellTiter-Glo ATP luminescence
[4] = viability loss in pontine glioma line – cell-based, SU-DIPG-XIII, MIPE4.0, CellTiter-Glo, qHTS, dose response (AID 1347061; cut-off not given, nearly all actives have AC50 up to about 37 µM;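 note: cells exposed to compound for 48 hours before readout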); details: CellTiter-Glo ATP luminescence
[5] = viability loss in pontine glioma line – cell-based, JHH-DIPG-1, MIPE4.0, CellTiter-Glo, qHTS, dose response (AID 1347062; cut-off not given, nearly all actives have AC50 up to about 27 µM); details: JHH-DIPG-1 viability, CellTiter-Glo ATP luminescence
[6] = viability loss in pontine glioma line – cell-based, SU-DIPG-XXV, MIPE5.0, CellTiter-Glo, qHTS, dose response (AID 1347065; cut-off not given, nearly all actives have AC50 up to about 26 µM;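 note: cells exposed to compound for 48 hours before ATP readout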); details: CellTiter-Glo ATP luminescence
[7] = JHH-DIPG-1 glioma cell viability, MIPE5.0 library, CellTiter-Glo luminescence, qHTS (AID 1347067; cut-off not given, nearly all actives have AC50 up to about 26 µM;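 note: cells exposed to compound for 48 hours before readout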); details: JHH-DIPG-1 glioma viability, CellTiter-Glo ATP luminescence
[8] = viability loss with induced miR-34 in A549 – imaging, A549 dox-inducible miR-34, nuclei and caspase counts, primary screen (AID 1347080;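 active = compounds whose cell count with miR-34 switched on is under 0.7 times the count with it off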); details: A549 miR-34 inducible, Hoechst nuclei count, 48 h
[9] = MELAS cybrid and Rieske KO viability enhancers – cell-based, MELAS cybrids, Rieske KO mouse fibroblasts, CellTiter-Glo, primary screen (AID 1508586;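 active = mean z-score across replicates of 1.96 or higher in either the MELAS or the Rieske mutant cell line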;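 note: z relative to plate mean and SD of compound and empty wells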); details: low glucose
[10] = target: NAD(+) hydrolase SARM1 (Homo sapiens) (UniProt Q6SZW1); assay: blocking NAD cleavage by SARM1 SAM-TIR – cell lysate, NAD-Glo luminescence (AID 1508614;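 active = compound whose remaining NAD level is above about 45 nM, limit read from the data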;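 note: higher remaining NAD means stronger inhibition of SARM1 NADase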); details: SAM-TIR HEK293T lysate NADase, at 1 µM, stronger effect = higher value
[11] = target: Mitogen-activated protein kinase 7 (Homo sapiens) (UniProt Q13164); assay: Gal4-ERK5 driven luciferase induction – cell-based, HTS, primary screen (AID 1508626;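 active = luciferase signal above three times the same-plate solvent-only control wells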;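 note: luciferase driven by Gal4-ERK5 fusion binding five Gal4 sites before minimal TATA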); details: HeLa Gal4-ERK5 transactivation, 18 h, at 5 µM, stronger effect = higher value
[12] = galactose survival enhancers in mitochondrial complex I cybrids – cell-based, galactose medium, ATP luminescence, primary screen (AID 1645843;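 active = z-score of at least 1.8 in each of two replicates, scored against plate mean and spread of sample wells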;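 note: positive z means more ATP and so rescue of galactose-driven cybrid death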); details: complex I mutant cybrid cells, 72 h, stronger effect = higher value
[13] = growth inhibition, single agent or in combination, cell-based, chromothripsis tumors, cisplatin or BGB combos (AID 1671449); details: LFS_MB_P medulloblastoma cells;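 note: cells exposed for 96 hours; 0% = vehicle DMSO and 100% = killing by high DMSO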
[14] = growth inhibition, single agent and combos, cell-based, chromothripsis tumors, cisplatin or BGB combos (AID 1671450); details: HDN33 neuroblastoma cells, stronger effect = higher value;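 note: cells exposed to compound for four days; 0% = vehicle DMSO and 100% = cell killing by high DMSO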
[15] = growth inhibition, single agents and combos, ICB984, cell-based, cisplatin or BGB combos, synergistic combos for chromothripsis tumors (AID 1671451; call rule not given here;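 note: cells exposed for 96 hours before readout; 0% = vehicle DMSO and 100% = killing by high DMSO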); details: ICB984 medulloblastoma cells, drug combinations, stronger effect = higher value
[16] = growth inhibition, single agents and combos, LFS_MB_1R, cell-based, cisplatin or BGB combos, synergistic combos for chromothripsis tumors (AID 1671452); details: LFS_MB_1R medulloblastoma cells, stronger effect = higher value;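 note: cells exposed for 96 hours before readout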
[17] = growth inhibition, single agents and combos, HTB85, cell-based, BGB or cisplatin IC20 combos, synergistic combos for chromothripsis tumors (AID 1671453); details: HTB85 osteosarcoma cells, drug combinations, stronger effect = higher value;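 note: cells exposed for 96 hours before readout; 0% = vehicle DMSO and 100% = high DMSO killing control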
[18] = growth inhibition, single agents and combos, CRL2098, cell-based, BGB or cisplatin IC20 combos, synergistic combos for chromothripsis tumors (AID 1671454); details: CRL2098 osteosarcoma cells, drug combinations, stronger effect = higher value;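 note: cells exposed for 96 h before readout; 0% = vehicle DMSO and 100% = killing by high DMSO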
[19] = growth inhibition, single agents and combos, HD-MB03, cell-based, BGB or cisplatin IC20 combos, synergistic combos for chromothripsis tumors (AID 1671455; in the data active = inhibition above about 83%;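 note: 0% = vehicle DMSO and 100% = high DMSO as cytotoxic control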); details: HD-MB03 medulloblastoma cells, stronger effect = higher value
[20] = growth inhibition, single agents and combos, UWB1.289, cell-based, BGB or cisplatin combos, synergistic combos for chromothripsis tumors (AID 1671456); details: UWB1.289 ovarian carcinoma cells, stronger effect = higher value;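 note: cells exposed to compound for four days; 0% = vehicle DMSO and 100% = killing by high DMSO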
[21] = growth inhibition, single agents and combos, LFS_MB_2R, cell-based, cisplatin combos, synergistic combos for chromothripsis tumors (AID 1671457); details: LFS_MB_2R medulloblastoma cells, stronger effect = higher value;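 note: cells exposed to compound for four days before readout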
[22] = growth inhibition, MDA-MB-436, cell-based, BGB or cisplatin combos, synergistic combos for chromothripsis tumors (AID 1671458; call rule not given here;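 note: cells exposed for 96 hours; 0% = vehicle DMSO and 100% = killing by high DMSO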); details: MDA-MB-436 breast carcinoma growth inhibition, drug combinations, stronger effect = higher value
[23] = UWB1.289_BRCA1 ovarian cancer growth, cell-based, BGB or cisplatin combinations (AID 1671459); details: UWB1.289 BRCA1 ovarian carcinoma, drug combinations, stronger effect = higher value
[24] = drug combination toxicity in non-malignant astrocytes – cell-based, BGB or cisplatin IC20 combos, cytotoxicity control for chromothriptic childhood tumor combination screen (AID 1671460); details: Human astrocytes, viability inhibition, drug combinations, at 0.5 µM, stronger effect = higher value;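 note: cells exposed to compounds for 96 hours before viability readout; 0% = vehicle and 100% = killing control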
[25] = BT084 cell growth, single and combined drugs, ICGC_MB145, cisplatin and BGB IC40 combos (AID 1671461); details: BT084 medulloblastoma cells, drug combinations, stronger effect = higher value;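 note: cells exposed to drugs for 96 hours; 0% = vehicle DMSO and 100% = high DMSO full killing control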
[26] = RCMB18 cell growth, single agent and combined, cisplatin and BGB IC40 combos (AID 1671462); details: RCMB18 medulloblastoma cells, stronger effect = higher value;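 note: cells exposed to compound for four days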
[27] = CRL1545 cell growth, single agent and combined, cisplatin and BGB IC20 combos (AID 1671464); details: CRL1545 osteosarcoma cells, stronger effect = higher value;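 note: cells exposed to compound for 96 hours before readout; 0% = vehicle DMSO and 100% = high DMSO killing control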
[28] = measured here: combination with BGB IC40, at 0.05 µM
[29] = measured here: with BGB IC20 combination, at 0.5 µM
[30] = measured here: with cisplatin IC20 combination, at 0.5 µM
[31] = measured here: combination with cisplatin, at 0.5 µM
[32] = measured here: combination with cisplatin, at 5 µM

Sequence of NAD(+) hydrolase SARM1 (Homo sapiens) (Q6SZW1 whole entry, looked up, the tested form may be a part): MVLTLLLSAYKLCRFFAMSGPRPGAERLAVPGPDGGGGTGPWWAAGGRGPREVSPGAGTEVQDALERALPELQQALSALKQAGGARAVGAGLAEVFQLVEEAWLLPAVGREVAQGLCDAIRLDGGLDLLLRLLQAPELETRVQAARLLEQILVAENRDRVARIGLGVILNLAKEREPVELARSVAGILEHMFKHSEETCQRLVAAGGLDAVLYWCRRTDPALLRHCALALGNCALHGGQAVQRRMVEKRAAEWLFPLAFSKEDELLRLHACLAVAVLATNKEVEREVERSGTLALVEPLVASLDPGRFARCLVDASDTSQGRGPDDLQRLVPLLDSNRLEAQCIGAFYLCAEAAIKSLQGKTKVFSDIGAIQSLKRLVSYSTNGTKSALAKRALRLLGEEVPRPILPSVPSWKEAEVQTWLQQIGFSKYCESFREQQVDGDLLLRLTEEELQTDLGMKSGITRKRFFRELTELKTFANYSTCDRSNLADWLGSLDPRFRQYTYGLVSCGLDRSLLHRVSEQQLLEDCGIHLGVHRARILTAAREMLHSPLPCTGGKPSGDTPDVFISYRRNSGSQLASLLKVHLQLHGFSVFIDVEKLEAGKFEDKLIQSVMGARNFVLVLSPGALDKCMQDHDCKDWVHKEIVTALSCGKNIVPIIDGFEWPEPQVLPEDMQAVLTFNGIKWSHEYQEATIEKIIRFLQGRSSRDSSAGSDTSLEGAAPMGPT
Sequence of 6-phosphogluconate dehydrogenase, decarboxylating (Homo sapiens) (P52209 whole entry, looked up): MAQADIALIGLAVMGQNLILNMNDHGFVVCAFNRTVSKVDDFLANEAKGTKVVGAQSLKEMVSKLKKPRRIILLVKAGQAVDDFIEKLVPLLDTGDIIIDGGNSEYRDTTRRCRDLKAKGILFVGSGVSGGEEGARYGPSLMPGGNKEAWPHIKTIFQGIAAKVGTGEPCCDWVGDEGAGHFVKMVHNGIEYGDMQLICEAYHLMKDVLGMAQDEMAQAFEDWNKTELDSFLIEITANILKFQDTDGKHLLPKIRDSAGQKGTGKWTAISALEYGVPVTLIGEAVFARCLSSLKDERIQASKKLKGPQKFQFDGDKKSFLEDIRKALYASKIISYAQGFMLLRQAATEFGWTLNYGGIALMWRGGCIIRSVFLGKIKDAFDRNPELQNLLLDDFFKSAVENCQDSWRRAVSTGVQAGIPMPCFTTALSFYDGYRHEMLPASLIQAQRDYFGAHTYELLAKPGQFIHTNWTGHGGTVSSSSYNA
Sequence of Mitogen-activated protein kinase 7 (Homo sapiens) (Q13164 whole entry, looked up, the tested form may be a part): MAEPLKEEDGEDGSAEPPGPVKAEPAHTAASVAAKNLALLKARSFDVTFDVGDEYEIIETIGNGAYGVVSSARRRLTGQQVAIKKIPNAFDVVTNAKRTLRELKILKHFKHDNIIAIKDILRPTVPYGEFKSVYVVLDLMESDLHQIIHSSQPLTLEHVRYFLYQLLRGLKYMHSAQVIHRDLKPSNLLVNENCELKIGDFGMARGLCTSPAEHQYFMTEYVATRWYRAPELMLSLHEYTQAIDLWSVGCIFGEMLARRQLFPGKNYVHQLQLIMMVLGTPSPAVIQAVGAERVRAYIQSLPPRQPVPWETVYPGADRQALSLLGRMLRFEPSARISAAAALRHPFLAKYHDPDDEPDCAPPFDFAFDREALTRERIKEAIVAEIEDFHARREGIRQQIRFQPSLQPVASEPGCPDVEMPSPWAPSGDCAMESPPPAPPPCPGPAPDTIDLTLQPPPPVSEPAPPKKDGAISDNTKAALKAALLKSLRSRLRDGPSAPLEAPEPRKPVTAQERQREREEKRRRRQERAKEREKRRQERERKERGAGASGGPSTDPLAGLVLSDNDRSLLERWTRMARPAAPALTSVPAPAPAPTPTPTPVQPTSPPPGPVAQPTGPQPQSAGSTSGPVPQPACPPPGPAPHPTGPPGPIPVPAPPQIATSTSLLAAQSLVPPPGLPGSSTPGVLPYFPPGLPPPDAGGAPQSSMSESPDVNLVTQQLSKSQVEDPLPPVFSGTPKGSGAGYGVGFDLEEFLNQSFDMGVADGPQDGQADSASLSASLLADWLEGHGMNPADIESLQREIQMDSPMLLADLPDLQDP

N=c1ccn2c(n1)O[C@H]1[C@H](O)[C@@H](CO)O[C@H]12
parasite load remaining [1]: 29.5% (inactive)
viability [1]: 73.5%
inhibition [2]: -4.99% (inactive)
AC50 [3]: 1180 nM (active)
outcome [4]: inactive
outcome [5]: inactive
outcome [6]: inactive
outcome [7]: inactive
fold change ([8]; stronger effect = lower value, cell number ratio, induced over uninduced): 1.14 (inactive)
fold change ([8]; measured here: relative caspase fold change +Dox/-Dox): 1
cell count ([8]; measured here: total cells with miR-34 induction, stronger effect = lower value): 3040
cell count ([8]; measured here: total cells without miR-34 induction): 2660
z-score ([9]; MELAS cybrid survival, CellTiter-Glo 48 h, stronger effect = higher value): -0.885 (inactive)
z-score ([9]; Rieske KO mouse fibroblast survival, CellTiter-Glo 72 h): -0.24
remaining NAD [10]: 10 nM (inactive)
luciferase signal [11]: 44 AU (inactive)
z-score [12]: -1.8 (inactive)
inhibition ([13]; at 0.5 µM, stronger effect = higher value): -28.5% (inactive)
inhibition ([13]; measured here: combination with BGB IC20, at 0.005 µM): -22.6%
inhibition ([13]; measured here: combination with BGB IC40, at 0.005 µM): -23.7%
inhibition [13, 28]: -32.2%
inhibition ([13]; measured here: combination with cisplatin, at 0.5 µM, stronger effect = higher value): -58.3%
inhibition ([13]; measured here: combination with cisplatin, at 5 µM, stronger effect = higher value): 86.6%
inhibition ([14]; BGB combo, at 5 µM): 85.1%
inhibition ([14]; at 0.5 µM): 76.6% (inactive)
inhibition ([14]; cisplatin combo, at 5 µM): 80.9%
inhibition [14, 29]: 82.4%
inhibition [14, 30]: 69.1%
inhibition ([14]; single agent, at 5 µM): 81.4%
inhibition ([15]; BGB IC20 combo, at 0.005 µM): -16.9%
inhibition ([15]; BGB IC40 combo, at 0.005 µM): -39.5%
inhibition ([15]; BGB IC40 combo, at 0.05 µM): -9.88%
inhibition ([15]; at 0.5 µM): -19.6% (inactive)
inhibition ([15]; cisplatin combo, at 0.05 µM): -12.9%
inhibition ([15]; cisplatin combo, at 0.5 µM): -20.7%
inhibition ([15]; cisplatin combo, at 5 µM): -55.6%
inhibition ([15]; measured here: 5 uM single agent, at 5 µM): -6.48%
inhibition ([16]; at 0.5 µM): -7.06% (inactive)
inhibition [16, 28]: -18.8%
inhibition [16, 31]: 43.5%
inhibition [16, 32]: 68.2%
inhibition ([17]; at 0.5 µM): 32.7% (inactive)
inhibition ([17]; measured here: with BGB IC20, at 0.5 µM): 1.49%
inhibition ([17]; measured here: with BGB IC20, at 5 µM): 23.6%
inhibition ([17]; measured here: with cisplatin IC20, at 0.5 µM): 44.8%
inhibition ([17]; measured here: with cisplatin IC20, at 5 µM): 50.9%
inhibition ([17]; single agent, at 5 µM): 64.3%
inhibition ([18]; at 0.5 µM): 32.1% (inactive)
inhibition ([18]; measured here: combination with BGB at IC20, at 0.5 µM): -10.4%
inhibition ([18]; measured here: combination with cisplatin at IC20, at 0.5 µM): 52.4%
inhibition ([19]; at 0.5 µM): 89.9% (active)
inhibition ([19]; measured here: combo with BGB at IC20, at 0.5 µM): 84%
inhibition ([19]; measured here: combo with cisplatin at IC20, at 0.5 µM): 91.1%
inhibition ([20]; at 0.5 µM): 1.85% (inactive)
inhibition ([20]; measured here: inhibition with BGB combination, at 0.05 µM): -40.2%
inhibition ([20]; measured here: inhibition with cisplatin combination, at 0.05 µM): -14.8%
inhibition ([21]; at 0.5 µM): -10.7% (inactive)
inhibition [21, 31]: 6.24%
inhibition [21, 32]: 44.7%
inhibition ([22]; at 0.5 µM): 14% (inactive)
inhibition ([22]; measured here: BGB combination, at 0.5 µM): 5.47%
inhibition ([22]; measured here: BGB combination, at 5 µM): 33.7%
inhibition ([22]; measured here: cisplatin combination, at 0.5 µM): 0.616%
inhibition ([22]; measured here: cisplatin combination, at 5 µM): 57.3%
inhibition ([23]; BGB combination, concentration series, at 5 µM): 22.3%
inhibition ([23]; at 0.5 µM): 7.05% (inactive)
inhibition ([23]; cisplatin combination, concentration series, at 5 µM): 41.2%
inhibition [24]: 27.9% (inactive)
inhibition ([24]; measured here: combo with BGB IC20): 22.9%
inhibition ([24]; measured here: combo with cisplatin IC20): 18.2%
inhibition ([25]; at 0.5 µM): -29.7% (inactive)
inhibition ([25]; cisplatin combination, at 0.5 µM): 2.2%
inhibition ([25]; cisplatin combination, at 5 µM): 58.5%
inhibition ([25]; measured here: BGB IC40 combination 0.05 uM, at 0.05 µM): -14%
inhibition ([25]; single agent, at 5 µM): -28.9%
inhibition ([26]; at 0.5 µM): -18% (inactive)
inhibition ([26]; cisplatin combo, at 5 µM): 61%
inhibition ([26]; measured here: BGB IC40 combination, at 0.05 µM): -21.5%
inhibition [26, 31]: 11.8%
inhibition ([26]; single agent, at 5 µM): -26.3%
inhibition ([27]; at 0.5 µM): -32.9% (inactive)
inhibition [27, 29]: -44.9%
inhibition [27, 30]: -29.7%
inhibition ([27]; single agent, at 0.05 µM): -73.2%
inhibition ([27]; single agent, at 5 µM): 23.2%
